In PubChem BioAssay (NCI):
About 83,000 compounds went through this panel and 20% of them were active in at least one assay; those are over-represented in the sample as a whole.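 Negative percent growth values reflect cell death: -40 means 40% of the cells present at the start died, and -100 means all died.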 Values without a mark were called inactive. Active and inactive are the calls of the source. Rule for the calls: active = growth percent below 10; inactive = the rest.

tested on: RPMI-8226 leukemia; assay: NCI-60 one-dose screen, 48 h (100 = growth as untreated, 0 = no growth, -100 = all killed); conditions: 10 µM unless noted

Compound	growth
Nc1cc2ccccc2c(=O)n1NC(=O)c1ccc(I)cc1	98%
CC(=O)Nc1cccc(Nc2nc(N[C@H]3CCCc4ccccc43)c3ccccc3n2)c1	103%
CCN(CC)C(=O)N/C(N)=N/c1nc2ccccc2s1	31.5%
O=C(O)c1cccc(-c2ccc(/C=N/NC(=O)c3[nH]c4ccc(Br)cc4c3-c3ccccc3)o2)c1	96.5%
NS(=O)(=O)c1ccc(-n2cc(-c3cccc(NC(=O)c4cc(C(F)(F)F)cc(C(F)(F)F)c4)c3)nn2)cc1	90%
C[C@H](Nc1nc(NCCc2ccccc2)nc2ccccc12)c1ccccc1	-37.5% (active)
C(=C\c1cc(/C=C/c2ccccc2)c2ccccc2n1)/c1ccccc1	25.3%
C=C1CC[C@@H]2[C@]3(C)COC(c4cn(-c5ccccc5)nc4-c4ccccc4)O[C@@H]3CC[C@@]2(C)[C@@H]1C/C=C1/C(=O)OC[C@H]1O (stereo partly drawn)	-10.3% (active)
N#Cc1c(-c2cccc3ccccc23)cc(-c2cccc(OCC(=O)O)c2)[nH]c1=O	96.5%
O=C(/C=C/c1cccc(OCc2ccc(F)cc2)c1)c1nc2ccccc2[nH]1	-50.4% (active)
CCOC(=O)C1=C(N)N(c2ccccc2)C2=C(C(=O)CC(C)(C)C2)C1c1cccc(Cl)c1Cl (stereo not drawn)	50.7%
CC(C)c1ccc2c(N)c(C(=O)Nc3ccc(C(F)(F)F)cn3)sc2n1	37.9%
COc1ccc2cc([C@H](C)C(=O)N/N=C/c3ccc(Br)cc3)ccc2c1	105%
CC(=O)Oc1ccccc1C(=O)[Se]CC(=O)Nc1cccc(C(F)(F)F)c1	35.6%
COc1ccc(NC(=O)c2sc3nc(C(C)C)ccc3c2N)cc1	54.5%
CC1=C(C(=O)OCc2ccccc2)C(c2c(O)cc(O)cc2O)n2c(nc3ccccc32)N1 (stereo not drawn)	81.9%
N#Cc1ccc(/C=N/NC(=O)c2[nH]c3ccc(Br)cc3c2-c2ccccc2)o1	3.55% (active)
CC1=C(C(=O)OC(C)C)C(c2cccc(O)c2)NC(=S)N1 (stereo not drawn)	88.9%
COc1cc(-c2ccc(/C=N/NC(=O)c3[nH]c4ccc(Br)cc4c3-c3ccccc3)s2)cc(OC)c1OC	61.1%

Compound	growth
COc1cc(/C=C/C(=O)c2nnn(-c3ccc(Cl)cc3)c2C)cc(OC)c1OC	-7.65% (active)
CC1=C(C(=O)OCc2ccccc2)C(c2ccc(-n3cncn3)cc2)n2c(nc3ccccc32)N1 (stereo not drawn)	35.4%
COc1cc(-c2cc(-c3cccc(OCC(=O)O)c3)[nH]c(=O)c2C#N)cc(OC)c1OC	98.6%
CSc1ccc(C(=O)Nc2ccc3nn(/C(C#N)=C/c4ccccn4)nc3c2)cc1	-42.5% (active)
CSc1ccc(NC(=O)c2ccc3nn(/C(C#N)=C/c4ccccn4)nc3c2)cc1	-35.4% (active)
CC1CCCCN1CCCNC(=O)N/C(N)=N/c1nc2ccccc2s1 (stereo not drawn)	1.48% (active)
O=C(O)c1ccc(-c2ccc(/C=N/NC(=O)c3[nH]c4ccc(Br)cc4c3-c3ccccc3)s2)cc1	12.1%
CSc1ccccc1NC(=O)c1ccc2nnn(/C(C#N)=C/c3ccccn3)c2c1	-29% (active)
Clc1cccc(Cl)c1/C=C/c1cc(/C=C/c2ccc(Br)cc2)c2ccccc2n1	86.6%
C=C1CC[C@@H]2[C@]3(C)COC(c4cn[nH]c4-c4ccc(OC)cc4)O[C@@H]3CC[C@@]2(C)[C@@H]1C/C=C1/C(=O)OCC1O (stereo partly drawn)	-27% (active)
CSc1ccc(C(=O)Nc2ccc3nnn(/C(C#N)=C/c4ccccn4)c3c2)cc1	-40.8% (active)
CC(=O)Nc1cccc(Nc2nccc(N[C@@H](C)c3ccccc3)n2)c1	8.53% (active)
O=C(N/N=C/c1ccc(-c2ccc(O)cc2)s1)c1[nH]c2ccc(Br)cc2c1-c1ccccc1	-8.25% (active)
COc1cc(CNC(=O)/C=C/c2ccc3c(c2)OCO3)ccc1OCc1cn(-c2cccc(C(F)(F)F)c2)nn1	40.9%
O=C(O)c1ccc(-c2ccc(/C=N/NC(=O)c3[nH]c4ccc(Br)cc4c3-c3ccccc3)o2)cc1	14.8%
CCCCOc1ccc(NC(=O)c2sc3nc(C)ccc3c2N)cc1	32.4%
Cc1ccc2c(N)c(C(=O)Nc3ccc(-c4ccccc4)cc3)sc2n1	49.2%
COc1ccc2nc(Nc3cccc(NC(=O)c4ccc(CN5CCCN(C)CC5)c(C(F)(F)F)c4)c3)ccc2c1	-31.7% (active)
N#Cc1c(-c2cccnc2)cc(-c2ccc3ccccc3c2)[nH]c1=O	51.5%
